Measured values from PubChem BioAssay (EPA / NIEHS).
Active and inactive are the calls of the source. How the source made its calls: active means hit-call score of the fitted dose curve at least 0.9, where 1 is the maximum; inactive means score below 0.9.

Legend:
Conditions in all cases: mRNA level, 48 h; actives raise or lower the signal
[1] = read-out: Transforming Growth Factor (TGFA), TGFA (gene 7039); test: LTEA_HepaRG_TGFA: Life Technologies and Expression Analysis (LTEA) Assay for Transforming Growth Factor (TGFA) using HepaRG (AID 2283532)
Procedure, shortened: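 HepaRG (human liver line), 48 h exposure, 8 conc. half-log down from 100 uM, 0.5% DMSO vehicle, duplicates; serum-free induction medium. TGFA mRNA by TaqMan qRT-PCR, ACTB/GAPDH/POLR2A normalization; gain/loss fit vs DMSO.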

[2] = read-out: Transforming Growth Factor (TGFB1), TGFB1 (gene 7040); test: LTEA_HepaRG_TGFB1: Life Technologies and Expression Analysis (LTEA) Assay for Transforming Growth Factor (TGFB1) Transporter using HepaRG (AID 2283533)
Procedure, shortened: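 TGFB1 transcript measured by qRT-PCR with normalisation to three housekeeping genes (ACTB, GAPDH, POLR2A); human HepaRG line treated in duplicate for 48 hr with an 8-point series topping at 100 uM, 0.5% DMSO vehicle, bidirectionally fitted.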

TIMP1, TIMP1 (gene 7076) = test: LTEA_HepaRG_TIMP1: Life Technologies and Expression Analysis (LTEA) Assay for TIMP1 using HepaRG (AID 2283534)
Procedure, shortened: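 Bidirectional change in TIMP1 transcript versus 0.5% DMSO, measured by TaqMan qRT-PCR with three housekeeping genes for normalization. HepaRG human liver cells dosed 48 h in duplicate, top concentration 100 uM with half-log dilutions.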

[3] = read-out: Tumor necrosis factor receptor 1 (TNFRSF1A), TNFRSF1A (gene 7132); test: LTEA_HepaRG_TNFRSF1A: Life Technologies and Expression Analysis (LTEA) Assay for Tumor necrosis factor receptor 1 (TNFRSF1A) using HepaRG (AID 2283535)
Procedure, shortened: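 mRNA measured by qRT-PCR (TaqMan, Fluidigm arrays) against ACTB/GAPDH/POLR2A housekeepers after 48 h chemical exposure of HepaRG cells. Top concentration 100 uM, half-log 8-point series, duplicates; vehicle 0.5% DMSO, both fit directions.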

[4] = read-out: Thyroid Hormone Responsive (THRSP), THRSP (gene 7069); test: LTEA_HepaRG_THRSP: Life Technologies and Expression Analysis (LTEA) Assay for Thyroid Hormone Responsive (THRSP) using HepaRG (AID 2283536)
Procedure, shortened: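 mRNA induction or loss relative to 0.5% DMSO vehicle was fitted bidirectionally across an eight-point curve whose highest exposure was 100 uM. Human HepaRG liver cells received chemicals in duplicate over 48 h before RNA extraction.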

[5] = read-out: Cellular tumor antigen p53 (Homo sapiens) (UniProt P04637); test: LTEA_HepaRG_TP53: Life Technologies and Expression Analysis (LTEA) Assay for Tumor Protein P53 (TP53) using HepaRG (AID 2283537)
Procedure, shortened: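 Read-out is TP53 transcript level by microfluidic qRT-PCR, normalised to three housekeeping genes and fitted bidirectionally against DMSO. Human HepaRG cells received compounds for 48 h, highest concentration 100 uM.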

[6] = read-out: UDP glucuronosyltransferase (UGT1A1), UGT1A1 (gene 54658); test: LTEA_HepaRG_UGT1A1: Life Technologies and Expression Analysis (LTEA) Assay for UDP glucuronosyltransferase (UGT1A1) using HepaRG (AID 2283538)
Procedure, shortened: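 Differentiated human HepaRG cells in serum-free induction medium were exposed in duplicate for 48 h to eight half-log concentrations up to 100 uM in 0.5% DMSO. UGT1A1 mRNA was quantified by TaqMan qRT-PCR, normalized to ACTB, GAPDH and POLR2A, and fitted bidirectionally against DMSO.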

[7] = read-out: X-box binding protein 1 (XBP1), XBP1 (gene 7494); test: LTEA_HepaRG_XBP1: Life Technologies and Expression Analysis (LTEA) Assay for X-box binding protein 1 (XBP1) using HepaRG (AID 2283540)
Procedure, shortened: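 XBP1 transcript by qRT-PCR (housekeeping-normalized: ACTB, GAPDH, POLR2A) after 48 h chemical treatment of HepaRG cells, 8-point half-log series topping at 100 uM, vehicle 0.5% DMSO. Gain and loss of signal fitted relative to DMSO.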

[8] = read-out: sulfotransferase 2A1 (SULT2A1), SULT2A1 (gene 6822); test: LTEA_HepaRG_SULT2A1: Life Technologies and Expression Analysis (LTEA) Assay for sulfotransferase 2A1 (SULT2A1) using HepaRG (AID 2283531)
Procedure, shortened: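 Expression change of SULT2A1, by qRT-PCR with three housekeeping-gene normalization, was scored bidirectionally versus DMSO. Cells: differentiated HepaRG, dosed in duplicate for 48 h across 8 points, highest 100 µM, half-log dilution, 0.5% DMSO.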

[9] = read-out: UDP glucuronosyltransferase (UGT1A6), UGT1A6 (gene 54578); test: LTEA_HepaRG_UGT1A6: Life Technologies and Expression Analysis (LTEA) Assay for UDP glucuronosyltransferase (UGT1A6) using HepaRG (AID 2283539)
Procedure, shortened: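 Expression was quantified by TaqMan qRT-PCR on Fluidigm arrays with ACTB/GAPDH/POLR2A normalization and bidirectional fitting against 0.5% DMSO. HepaRG cells (~100,000/well) were treated in duplicate for 48 h at eight half-log concentrations up to 100 uM in serum-free induction medium.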

Measured: AC50

Cellular tumor antigen p53 (Homo sapiens), sequence (P04637 whole entry, looked up): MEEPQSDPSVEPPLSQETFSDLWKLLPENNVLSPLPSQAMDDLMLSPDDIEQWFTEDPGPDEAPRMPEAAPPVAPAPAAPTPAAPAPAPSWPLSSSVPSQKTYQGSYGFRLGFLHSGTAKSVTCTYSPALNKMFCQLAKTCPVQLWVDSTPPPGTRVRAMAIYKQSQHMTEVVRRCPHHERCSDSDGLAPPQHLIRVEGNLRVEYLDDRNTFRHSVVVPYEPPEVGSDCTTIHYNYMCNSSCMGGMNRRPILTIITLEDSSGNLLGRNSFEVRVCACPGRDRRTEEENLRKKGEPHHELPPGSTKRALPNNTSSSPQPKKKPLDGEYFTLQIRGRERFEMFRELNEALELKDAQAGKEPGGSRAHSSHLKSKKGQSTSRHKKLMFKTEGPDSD

c1nc[nH]n1
active: [1] 0.0948 µM | [2] 12.4 µM
not listed: [8] | [9]
inactive: all other assays above

O=[N+]([O-])c1ccc(Cl)c(Cl)c1
active: [4] 10.8 µM | [6] 13.5 µM
not listed: [5] | [9]
inactive: all other assays above

CCCN(CCC)c1c([N+](=O)[O-])cc(C(C)C)cc1[N+](=O)[O-]
active: TIMP1, TIMP1 (gene 7076) 0.11 µM | [3] 0.0432 µM | [5] 0.322 µM | [6] 1.85 µM
inactive: [1] | [2] | [4] | [7]

ClC1=C(Cl)C2(Cl)C3C(Cl)C(Cl)CC3C1(Cl)C2(Cl)Cl (centres undefined)
active: [2] 77 µM | [6] 2.81 µM
not listed: [8] | [9]
inactive: all other assays above

CC(C)(C)c1ccc(O)cc1
not listed: [8]
inactive: all other assays above

Cc1ccc(N)cc1N
active: [4] 4.89 µM | [6] 15 µM
not listed: [8] | [9]
inactive: all other assays above

ClC(Cl)(Cl)c1ccccc1
not listed: [8] | [9]
inactive: all other assays above

c1ccc(OP(Oc2ccccc2)Oc2ccccc2)cc1
not listed: [9]
inactive: all other assays above

CCCCN(CCCC)N=O
not listed: [8] | [9]
inactive: all other assays above

CCC1(c2ccccc2)C(=O)N=C(O)NC1=O (centres undefined)
active: [6] 50 µM
not listed: [8]
inactive: all other assays above

Nc1ccc2ccccc2c1
active: [4] 9.29 µM | [6] 18.8 µM
not listed: [8] | [9]
inactive: all other assays above

O=[N+]([O-])c1ccccc1
not listed: [8] | [9]
inactive: all other assays above

CCC(C)(C)c1ccc(O)cc1
not listed: [8] | [9]
inactive: all other assays above

COCCOCCO
active: [6] 1.57 µM
not listed: [5] | [9]
inactive: all other assays above

Cc1ccc(O)cc1C
not listed: [8] | [9]
inactive: all other assays above

[N-]=[N+]=[N-]
inactive: [2] | TIMP1, TIMP1 (gene 7076) | [7]
active: [1] 94.4 µM | [3] 72.6 µM | [4] 50 µM | [5] 81.9 µM | [6] 80.7 µM

O=C(O)C1C(C(=O)O)C2(Cl)C(Cl)=C(Cl)C1(Cl)C2(Cl)Cl (centres undefined)
not listed: [8] | [9]
inactive: all other assays above

CCOc1ccc(C(C)(C)COCc2cccc(Oc3ccccc3)c2)cc1
active: [6] 10.2 µM
not listed: [8] | [9]
inactive: all other assays above

CC(Cc1ccc(OCC(=O)O)cc1)NCC(O)c1csc(C(F)(F)F)n1 (centres undefined)
not listed: [8] | [9]
inactive: all other assays above

CCN(CC)c1ccccc1
not listed: [8] | [9]
inactive: all other assays above

Cc1cccc(N)c1
not listed: [8] | [9]
inactive: all other assays above

O=C(O)C(Cl)Cl
not listed: [5] | [8] | [9]
inactive: all other assays above

Nc1ccc(Cl)cc1
active: [6] 36.5 µM
not listed: [8] | [9]
inactive: all other assays above

CCOP(=S)(Oc1ccc([N+](=O)[O-])cc1)c1ccccc1 (centres undefined)
active: [4] 50 µM | [6] 12.7 µM
inactive: [1] | [2] | TIMP1, TIMP1 (gene 7076) | [3] | [7]

OCC1CO1 (centres undefined)
not listed: [8] | [9]
inactive: all other assays above

CCOS(=O)(=O)OCC
not listed: [8] | [9]
inactive: all other assays above

CCCCCCCc1ccc(O)cc1
not listed: [5] | [8] | [9]
inactive: all other assays above

Nc1cc2c3c(c1)C(c1ccccc1)=N[C@@H](NC(=O)c1cccnc1)C(=O)N3CC2
not listed: [5] | [8] | [9]
inactive: all other assays above

CCOP(=S)(OCC)SCSCC
not listed: [5] | [8] | [9]
inactive: all other assays above

c1ccc2c(c1)Nc1ccccc1S2
active: [4] 32.5 µM | [6] 50 µM
not listed: [8] | [9]
inactive: all other assays above

O=P1(N(CCCl)CCCl)NCCCO1 (centres undefined)
not listed: [8] | [9]
inactive: all other assays above

CSC(C)(C)C=NO
not listed: [5] | [8] | [9]
inactive: all other assays above

CCCCc1ccccc1
not listed: [5] | [8] | [9]
inactive: all other assays above

CCOC(=O)c1ccccc1C(=O)OCC
not listed: [8] | [9]
inactive: all other assays above

O=P(Oc1ccccc1)(Oc1ccccc1)Oc1ccccc1
active: [2] 77.5 µM | TIMP1, TIMP1 (gene 7076) 73.1 µM | [5] 50 µM | [6] 3.1 µM
inactive: [1] | [3] | [4] | [7]

CC(Cl)(Cl)C(=O)O
not listed: [5] | [8] | [9]
inactive: all other assays above

CN(C)C(=O)Cl
not listed: [5] | [8] | [9]
inactive: all other assays above

ClC(Cl)c1ccccc1
not listed: [5] | [8] | [9]
inactive: all other assays above

Cc1ccc([N+](=O)[O-])cc1C
not listed: [5] | [8] | [9]
inactive: all other assays above

CC(C)(C)OOC(C)(C)C
not listed: [8] | [9]
inactive: all other assays above

CCCCN(CCCC)SN(C)C(=O)Oc1cccc2c1OC(C)(C)C2
active: [6] 10 µM
not listed: [5] | [8] | [9]
inactive: all other assays above

CCNc1nc(Cl)nc(NC(C)(C)C)n1
active: [6] 6.03 µM
not listed: [5] | [8] | [9]
inactive: all other assays above

c1cc2c3c(cccc3c1)CC2
not listed: [8] | [9]
inactive: all other assays above
